The source of these data is PubChem BioAssay (NCATS).

Results filed as inconclusive are left out. A call without a number means that no potency is given here. Activity calls are given as the source filed them. Calls come from the whole dose curve; as a rule, active = well fitted cell-killing curve with a large enough effect; inconclusive = small, poorly fitted or top-dose-only effect; inactive = flat fitted curve, though single readings scatter.
Potency is the fitted concentration of half-maximal effect.

A short description of this test: Quantitative highthroughput screen to assess conditional lethalithy of NOMO1 cells grown in RPMI1640 with untreated serum (RPMI+s) (AID 1963876). Note: nearly all actives have a fitted effect of over 35% in size. The note with it: NOMO1 AML cells in RPMI+serum, CellTiter-Glo viability, 48 h; series mostly up to 45.8 µM. An excerpt: Assay Provider: Jason Cantor Ph.D.
Department of Biochemistry
University of Wisconsin-Madison, Madison, WI, USA
Chemical screening studies have identified drug sensitivities across hundreds of cancer cell lines but most putative therapeutics fail to translate. Discovery and development of drug candidates in models that more accurately reflect nutrient levels in human blood is a major challenge. Here we performed high-throughput screens in conventional versus Human Plasma-Like Medium (HPLM) to identify compounds that were "missed" when screening using the artificial culture condition. Sets of conditional anticancer compounds spanned phases of clinical development and included non-oncology drugs were assessed. […] We also traced conditional phenotypes for several chemotherapeutics to availability of HPLM-specific metabolites and confirmed others for compounds whose reported targets are encoded by nonessential genes. Our findings establish generalizable strategies for exploiting conditional lethality in HPLM to reveal therapeutic candidates and mechanisms of action in cancer cells.
Described herein are the results of each viability screens against three cell lines: NOMO1 (an acute myeloid leukemia cell line); P12-Ichikawa (a T-cell acute lymphoblastic leukemia); and SEM (a B-cell ALL). Each assay was screened using 3 different cell culture media: homemade human plasma-Like medium with 10% dialyzed fetal bovine serum (HPLM+ds); RPMI1640 with 10% untreated FBS and 5mM glucose (RPMI+s); and RPMI1640 with 10% dialyzed fetal bovine serum and 5 mM glucose (RPMI+ds).
PROTOCOL TABLE (as described by Inglese J, Shamu CE and Guy RK. 2007)
SEQUENCE No. (e.g., 1, 2, 3, etc.); […] (e.g., Cells, Incubation, Reagent, etc.); VALUE and DESCRIPTION.
1; Cells; 5 uL; white, solid bottom 1536-well Greiner assay plate.
2; Compounds; 23 nL; Kalypsis pin tool (Wako USA) equipped with a 1536-well pin head to transfer to the assay plates.
3; Incubation; 48 hours; 37C incubation.
4; Reagent; 3 uL; CellTiter Glo (Promega).
5; Incubation; 5 min, room temperature
6; Detection; Luminescence, Viewlux PerkinElmer.
NOTES (numbers refer to Sequence numbers above)
1. Briefly, 5 ul of cell reagent was dispensed using a Multidrop Combi Dispenser. The NOMO1 and SEM cells were plated at 500 cells/well and the P12-Ichikawa line at 1000 cells/well.
2. After seeding the cells, 23 nL of MIPE 4.1 library compounds (in DMSO) were added to each plate using a Kalypsys 1536 Pintool dispenser. Bortezomib at final concentration of […] and DMSO were added to each plate as positive and negative controls respectively. For each screen, MIPE 4.1 compounds were added over an eleven-point concentration range […] in 3-fold dilutions.
3. Each plate was covered with a stainless steel gasketed lid to prevent evaporation and incubated for 48 hour at 37C, 95% relative humidity, and 5% CO2.
4-5. Three microliter CellTilter-GloTM luminescent substrate mix (Promega) reagent was added to the assay plate and incubated at room temperature for 5 min.
6. The luminescence signal was measured using a ViewLux (PerkinElmer) multiplate reader with a 2 second exposure time per plate. Data for each compound were normalized as percent viability such that measurements for DMSO and the empty well controls in each plate were defined as 100% and 0%, respectively.
(Cellular ATP, detected with luciferase, serves as a proxy for viable cell number.)
As to `Cn1cc(-c2ccc3ncc(Cc4ccc5ncccc5c4)n3n2)cn1`, the Potency entry is “inactive”.

Regarding `O=C(CCCCCCNC(=O)c1cnc(N(c2ccccc2)c2ccccc2)nc1)NO`, the Potency was 18700 nM (active). For the compound `CC1=C(C(=O)O)N2C(=O)[C@@H](NC(=O)[C@H](N)C3=CCC=CC3)[C@H]2SC1`, the Potency entry was “inactive”. With `CN(C)c1ccc(C(=O)NCCCCCCC(=O)NO)cc1` the figure was 2960 nM (active); with `Cc1nc(-c2ccc(OCC(C)C)c(C#N)c2)sc1C(=O)O`, “inactive”; with `CN(C)c1ccc(C(=C2C=CC(=[N+](C)C)C=C2)c2ccc(N(C)C)cc2)cc1`, 148 nM (active). `N[C@@H](C(=O)N[C@@H]1C(=O)N2C(C(=O)O)=C(Cl)CS[C@H]12)c1ccccc1`: the Potency result was “inactive”.

As to `CC1(C)CCC(c2ccc(Cl)cc2)=C(CN2CCN(c3ccc(C(=O)NS(=O)(=O)c4ccc(N[C@H](CCN5CCOCC5)CSc5ccccc5)c(S(=O)(=O)C(F)(F)F)c4)cc3)CC2)C1`, the Potency is 662 nM (active). With `Cc1cnc(Nc2cccc(CN3CCOCC3)c2)nc1Nc1cccc(S(=O)(=O)NC(C)(C)C)c1` the entry was “inactive”; with `Cc1c(C)n(Cc2ccc(-c3ccccc3C(=O)O)cc2)c2ccc(C(=O)N[C@@H](C)c3ccc([N+](=O)[O-])cc3)cc12`, 9350 nM (active). With `N=c1ccn2c(n1)O[C@H]1[C@@H](O)[C@@H](CO)O[C@H]12` the figure was 2960 nM (active). Regarding `CCN(CC)CC#CCOC(=O)C(O)(c1ccccc1)C1CCCCC1` (stereo not given), the Potency entry is “inactive”. With `CC(=O)N1CCN(c2ccc(OCc3nn(C)c(C)c3-c3cccc4c(CCCOc5cccc6ccccc56)c(C(=O)O)n(Cc5cccnc5)c34)cc2)CC1` the figure was 1660 nM (active); with `CC(C)[C@H](CO)Nc1nc(Nc2cccc(Cl)c2)c2ncn(C(C)C)c2n1`, 2090 nM (active). Turning to `Nc1ccn([C@@H]2O[C@H](CO)[C@H](O)C2(F)F)c(=O)n1`, the Potency was 83.3 nM (active).

Take `O=P(O)(O)C(O)(Cn1ccnc1)P(=O)(O)O`: the Potency result was “inactive”. With `CCC(CC)[C@H](NC(C)=O)[C@@H]1[C@H](O)[C@@H](C(=O)O)C[C@@H]1N=C(N)N` the entry was “inactive”; with `CCCC(CCC)C(=O)O`, “inactive”; with `C#CCN[C@@H]1CCc2ccccc21`, “inactive”. With `O=C(NC1CC1)c1cccc(-c2ccc3c(NC(=O)C4CC4)n[nH]c3c2)c1` the figure was 23500 nM (active); with `O=C(Nc1cccnc1)N1CCC(Cc2cccc(Oc3ccc(C(F)(F)F)cn3)c2)CC1`, 10500 nM (active). With `CCOC(=O)N1CCC(=C2c3ccc(Cl)cc3CCc3cccnc32)CC1` the entry was “inactive”; with `COc1ccc(CCN2CCN(CCCc3ccccc3)CC2)cc1OC`, “inactive”; with `CN1CCN(C2=Nc3cc(Cl)ccc3Nc3ccccc32)CC1`, “inactive”. Take `CN[C@H]1[C@@H](O)[C@@H]2O[C@@H]3O[C@H](C)CC(=O)[C@]3(O)O[C@@H]2[C@@H](NC)[C@H]1O`: the Potency result was “inactive”.

As to `NCc1c[nH]c(=S)n1[C@H]1CCc2c(F)cc(F)cc2C1`, the Potency result is “inactive”.

`O=c1c(-c2ccc(O)cc2)coc2cc(O)cc(O)c12`: the Potency result was “inactive”. In the case of `CNCCN(C)Cc1cn[nH]c1-c1ccc(OC2CC(OCCC3CCOCC3)C2)cc1` (stereo not given), the Potency entry was “inactive”. Consider `O=C1CSC(=O)N1C(CCc1ccncc1)COc1ccc(-c2cccc([N+](=O)[O-])c2)cc1` (stereo not given), for which the Potency entry was “inactive”. As for `O=C(O)C1=CO[C@@H](O[C@@H]2O[C@H](CO)[C@H](O)[C@H](O)[C@H]2O)[C@@H]2C(CO)=CC[C@H]12`, the entry is “inactive”. With `CC(S)C(=O)NCC(=O)O` (stereo not given), the Potency entry was “inactive”. With `NC1=N[C@H]2[C@H](CS[C@H]2CCCCC(=O)O)N1`, the Potency entry is “inactive”. Regarding `NNC(=O)c1ccncc1`, the Potency entry is “inactive”. As for `COc1ccc2c(c1OC)C(=O)OC2[C@H]1c2c(cc3c(c2OC)OCO3)CCN1C` (stereo not given in full), the figure is 296 nM (active); as for `Cc1nc2ccc(CN(C)c3ccc(C(=O)N[C@@H](CCC(=O)O)C(=O)O)s3)cc2c(=O)[nH]1`, 418 nM (active).

Take `COc1cc(=C2C=c3ccccc3=N2)[nH]c1=Cc1[nH]c(C)cc1C`: the Potency entry is “inactive”.

As for `C[C@@H]1[C@H](C)CC[C@]2(C(=O)O)CC[C@]3(C)C(=CC[C@@H]4[C@@]5(C)C[C@@H](O)[C@H](O)[C@@](C)(CO)[C@H]5CC[C@]43C)[C@@H]12`, the Potency entry was “inactive”.

With `COc1cc(Nc2ncc(F)c(Nc3ccc4c(n3)N(COP(=O)(O)O)C(=O)C(C)(C)O4)n2)cc(OC)c1OC`, the Potency entry was “inactive”.

For `Cc1nc2ccc(C(=O)N3CCC4(CC3)CC(=O)c3c(cnn3C(C)C)C4)cc2[nH]1`, the Potency result was “inactive”.

As to `CC(N[C@H]1CCCC[C@H]1NC(=O)c1ccc(Cl)cc1)c1cccc2ccccc12` (stereo not given in full), the Potency was 8330 nM (active).
